This is part of a sample that, as a whole, favours compounds with a hit. Of some 79,000 tested, about 15% had one in any assay. The source made the active and inactive calls. No stated cut-off is given here; in the data, active means growth inhibition above about 70%; inactive means the rest.
Experiments:
[1] = NCI Yeast Anticancer Drug Screen. Data for the wt1 strain (AID 149);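 further: 0% = growth of vehicle-treated wt1 cultures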; settings: S. cerevisiae wt1 strain (SPY 50644) growth inhibition, active compounds read high
Procedure, shortened: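 Vehicle-normalised growth inhibition; strain wt1; compound exposure.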

[2] = NCI Yeast Anticancer Drug Screen. Data for the mgt1 strain (AID 153); settings: S. cerevisiae mgt1 mutant growth inhibition, active compounds read high
Procedure, shortened: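 After exposure of the mgt1 yeast mutant to compound, growth was measured and reported as inhibition compared with vehicle controls.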

[3] = NCI Yeast Anticancer Drug Screen. Data for the rad50 strain (AID 155);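 further: 0% = growth of vehicle-only cultures of the same strain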; settings: S. cerevisiae rad50 strain growth inhibition, active compounds read high
Procedure, shortened: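 A DNA repair-deficient yeast mutant serves as the test organism; compound-induced growth inhibition is calculated against vehicle-treated cells.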

[4] = NCI Yeast Anticancer Drug Screen. Data for the mec2-1 strain (AID 157); settings: S. cerevisiae mec2-1 strain, active compounds read high
Procedure, shortened: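 Test agents were screened against the mec2-1 yeast strain, with defined DNA repair or cell cycle alteration. Growth was scored as inhibition against vehicle-only controls.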

[5] = NCI Yeast Anticancer Drug Screen. Data for the rad14 strain (AID 159);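 further: 0% = growth of vehicle-treated control cultures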; settings: S. cerevisiae rad14 strain growth inhibition, active compounds read high
Procedure, shortened: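 Vehicle-treated cultures served as the baseline for growth inhibition of a DNA repair-mutant yeast strain exposed to each compound.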

[6] = NCI Yeast Anticancer Drug Screen. Data for the sgs1 mgt1 strain (AID 161);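 further: 0% = growth of cultures given vehicle only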; settings: S. cerevisiae sgs1 mgt1 strain, active compounds read high
Procedure, shortened: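 Genetically altered yeast, compound exposure, growth inhibition relative to vehicle.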

[7] = NCI Yeast Anticancer Drug Screen. Data for the CLN2oe strain (AID 163);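 further: 0% = growth of vehicle-only control cultures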; settings: S. cerevisiae CLN2oe strain, active compounds read high
Procedure, shortened: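 Here, growth inhibition in a cell-cycle-altered yeast strain after compound exposure was quantified against vehicle control growth.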

[8] = NCI Yeast Anticancer Drug Screen. Data for the cln2 rad14 strain (AID 165);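 further: 0% = growth equal to vehicle treated cultures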; settings: S. cerevisiae cln2 rad14 strain, active compounds read high
Procedure, shortened: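 Growth of compound-exposed yeast (cln2 rad14 genotype) measured and expressed as inhibition relative to vehicle.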

[9] = NCI Yeast Anticancer Drug Screen. Data for the bub3 strain (AID 167); settings: S. cerevisiae bub3 mutant strain, active compounds read high
Procedure, shortened: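 Inhibition values come from growth of compound-treated mutant yeast normalised to vehicle-treated controls.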

[10] = NCI Yeast Anticancer Drug Screen. Data for the mlh1 strain (AID 171);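 further: 0% = growth of vehicle-treated control cultures of the same strain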; settings: S. cerevisiae mlh1 strain growth inhibition, active compounds read high
Procedure, shortened: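 Here the genetically defined yeast mutant is grown with each compound, and the extent to which its growth falls below that of vehicle-exposed cells is reported.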

[11] = NCI Yeast Anticancer Drug Screen. Data for the sgs1 strain (AID 173);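 further: 0% = growth of vehicle-only control cultures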; settings: S. cerevisiae sgs1 mutant, active compounds read high
Procedure, shortened: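 Relative growth inhibition, referenced to vehicle, was determined in a yeast strain with a defined alteration affecting DNA damage repair or cell cycle control after compound exposure.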

[12] = NCI Yeast Anticancer Drug Screen. Data for the mlh1 rad18 strain (AID 175); settings: S. cerevisiae mlh1 rad18 strain growth inhibition, active compounds read high
Procedure, shortened: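 In this whole-cell yeast screen, a strain with altered DNA damage repair is challenged with compound, and its growth is measured against matched vehicle-treated controls.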

[13] = NCI Yeast Anticancer Drug Screen. Data for the rad18 strain (AID 177); settings: S. cerevisiae rad18 mutant growth inhibition, active compounds read high
Procedure, shortened: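 Screen uses a yeast strain with a defined lesion in DNA damage repair; compound effect is read as loss of growth compared to untreated vehicle cultures.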

[14] = at 5.0 µM (retest, dose inferred, filed as 0.5)
[15] = at 50.0 µM (retest, dose inferred, filed as 5.0)

Measured: growth inhibition

Cc1cc(C(C)(C)C)c(OCCCN2CCOCC2)c(C(C)(C)C)c1
active: [2]; at 100.0 µM 99% | [3]; at 50.0 µM 75.5% | [3]; at 100.0 µM 94% | [4]; at 100.0 µM 98% | [5]; at 100.0 µM 99% | [6]; at 50.0 µM 82.2% | [7]; at 100.0 µM 97% | [9]; at 50.0 µM 75.5% | [9]; at 100.0 µM 94% | [10]; at 100.0 µM 97% | [11]; at 100.0 µM 98% | [12]; at 50.0 µM 83.8% | [13]; at 100.0 µM 98%
inactive: [1]; at 1.2 µM -1% | [1]; at 3.7 µM 0% | [1]; at 11.0 µM -3% | [1]; at 33.0 µM -7% | [1]; at 100.0 µM 62% | [2]; at 1.2 µM 0% | [2]; at 3.7 µM -4% | [2]; at 11.0 µM -9% | [2]; at 33.0 µM 4% | [3]; at 1.2 µM -1% | [3]; at 3.7 µM -6% | [3]; [14] 5% | [3]; at 11.0 µM 5% | [3]; at 33.0 µM 8% | [3]; [15] 50% | [4]; at 1.2 µM -1% | [4]; at 3.7 µM -5% | [4]; [14] -2% | [4]; at 11.0 µM -8% | [4]; at 33.0 µM -4% | [4]; [15] 12% | [4]; at 50.0 µM 59.5% | [5]; at 1.2 µM -2% | [5]; at 3.7 µM -1% | [5]; at 11.0 µM -5% | [5]; at 33.0 µM 15% | [6]; [14] 2% | [6]; [15] -10% | [7]; at 1.2 µM -5% | [7]; at 3.7 µM -4% | [7]; at 11.0 µM -15% | [7]; at 33.0 µM -17% | [8]; [14] -21% | [8]; [15] -81% | [8]; at 50.0 µM 24.3% | [9]; at 1.2 µM -5% | [9]; at 3.7 µM -1% | [9]; [14] -15% | [9]; at 11.0 µM -32% | [9]; at 33.0 µM 6% | [9]; [15] -10% | [10]; at 1.2 µM 3% | [10]; at 3.7 µM 2% | [10]; at 11.0 µM -3% | [10]; at 33.0 µM -16% | [11]; at 1.2 µM 0% | [11]; at 3.7 µM 0% | [11]; at 11.0 µM 0% | [11]; at 33.0 µM 25% | [12]; [14] -7% | [12]; [15] 48% | [13]; at 1.2 µM -1% | [13]; at 3.7 µM -7% | [13]; at 11.0 µM -19% | [13]; at 33.0 µM -9%

Source: PubChem BioAssay (NCI)
